# Data: PubChem BioAssay (EPA / NIEHS)
# Records with an inconclusive call do not appear. Activity calls are given as the source filed them. Rule for the calls: active = hit-call score of the fitted dose curve at least 0.9, where 1 is the maximum; inconclusive = response in the unintended direction; inactive = score below 0.9.
# Molecular target: human Phosphodiesterase 10 (PDE10), PDE10A (gene 10846) (UniProt Q9Y233)
# Assay: NVS_ENZ_hPDE10: NovaScreen (NVS) Enzymatic Assay for human Phosphodiesterase 10 (PDE10) (AID 2283195)
# Summary of the method: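 Readout is fluorescence intensity following electrophoretic mobility-shift separation, 1 h after dosing of isolated PDE10A protein. Hits meeting a preset threshold at 25 uM went to concentration series (max 50 uM), analysed relative to DMSO.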
# Chain of human Phosphodiesterase 10 (PDE10), PDE10A (gene 10846) (Q9Y233 whole entry, looked up): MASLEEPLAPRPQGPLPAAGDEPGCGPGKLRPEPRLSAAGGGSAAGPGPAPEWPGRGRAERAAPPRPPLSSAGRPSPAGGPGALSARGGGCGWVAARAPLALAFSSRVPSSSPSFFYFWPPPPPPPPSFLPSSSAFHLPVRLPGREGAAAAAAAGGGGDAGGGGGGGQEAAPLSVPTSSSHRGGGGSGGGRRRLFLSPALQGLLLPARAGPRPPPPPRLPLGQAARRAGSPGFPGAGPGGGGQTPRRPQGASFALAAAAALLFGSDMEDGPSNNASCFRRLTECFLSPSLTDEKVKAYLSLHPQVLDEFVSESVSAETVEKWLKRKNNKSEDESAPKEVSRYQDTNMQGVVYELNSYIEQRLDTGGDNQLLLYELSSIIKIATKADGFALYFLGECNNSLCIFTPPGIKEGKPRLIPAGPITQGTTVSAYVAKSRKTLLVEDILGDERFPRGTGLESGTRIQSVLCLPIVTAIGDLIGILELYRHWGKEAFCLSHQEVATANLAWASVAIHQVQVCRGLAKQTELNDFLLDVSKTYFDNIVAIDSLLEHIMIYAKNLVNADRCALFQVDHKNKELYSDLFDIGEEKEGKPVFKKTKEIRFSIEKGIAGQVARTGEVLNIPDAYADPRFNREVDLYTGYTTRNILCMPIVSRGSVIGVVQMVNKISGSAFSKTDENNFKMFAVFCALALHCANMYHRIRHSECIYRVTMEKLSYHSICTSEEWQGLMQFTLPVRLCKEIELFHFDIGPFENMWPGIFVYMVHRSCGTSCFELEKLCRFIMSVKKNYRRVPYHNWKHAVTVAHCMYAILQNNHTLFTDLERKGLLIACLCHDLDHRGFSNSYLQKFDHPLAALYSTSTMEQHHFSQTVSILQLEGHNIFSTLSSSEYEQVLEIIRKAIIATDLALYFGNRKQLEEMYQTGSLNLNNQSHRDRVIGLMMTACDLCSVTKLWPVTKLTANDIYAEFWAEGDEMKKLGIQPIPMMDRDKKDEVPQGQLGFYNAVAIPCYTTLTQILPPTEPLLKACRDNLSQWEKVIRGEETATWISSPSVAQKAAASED
Compound,outcome,AC50
COc1ccc(OC(F)(F)F)cc1CN[C@H]1CCCN[C@H]1c1ccccc1,inactive,
CC(C)(O)c1ccc(CNC(=O)c2cccnc2Oc2ccc(F)cc2)cc1,inactive,
CCc1cc(C2=C(C(=O)O)N(c3ccccc3C(F)(F)F)S(=O)(=O)c3ccccc32)cc2c1OCO2,inactive,
CCCCc1nc2cccnc2n1Cc1ccc(-c2ccccc2-c2nnn[nH]2)cc1,,13 µM (active)
CCCCOC(=O)CCCCC(=O)OCCCC,inactive,
C/C=C/C=C/C(=O)O,inactive,
CN(C)CCCN(C)CCCN(C)C,inactive,

# Molecular target: human Phosphoinositide 3-kinase alpha (PI3Ka), PIK3CA (gene 5290) (UniProt P42336)
# Sequence (P42336 whole entry, looked up): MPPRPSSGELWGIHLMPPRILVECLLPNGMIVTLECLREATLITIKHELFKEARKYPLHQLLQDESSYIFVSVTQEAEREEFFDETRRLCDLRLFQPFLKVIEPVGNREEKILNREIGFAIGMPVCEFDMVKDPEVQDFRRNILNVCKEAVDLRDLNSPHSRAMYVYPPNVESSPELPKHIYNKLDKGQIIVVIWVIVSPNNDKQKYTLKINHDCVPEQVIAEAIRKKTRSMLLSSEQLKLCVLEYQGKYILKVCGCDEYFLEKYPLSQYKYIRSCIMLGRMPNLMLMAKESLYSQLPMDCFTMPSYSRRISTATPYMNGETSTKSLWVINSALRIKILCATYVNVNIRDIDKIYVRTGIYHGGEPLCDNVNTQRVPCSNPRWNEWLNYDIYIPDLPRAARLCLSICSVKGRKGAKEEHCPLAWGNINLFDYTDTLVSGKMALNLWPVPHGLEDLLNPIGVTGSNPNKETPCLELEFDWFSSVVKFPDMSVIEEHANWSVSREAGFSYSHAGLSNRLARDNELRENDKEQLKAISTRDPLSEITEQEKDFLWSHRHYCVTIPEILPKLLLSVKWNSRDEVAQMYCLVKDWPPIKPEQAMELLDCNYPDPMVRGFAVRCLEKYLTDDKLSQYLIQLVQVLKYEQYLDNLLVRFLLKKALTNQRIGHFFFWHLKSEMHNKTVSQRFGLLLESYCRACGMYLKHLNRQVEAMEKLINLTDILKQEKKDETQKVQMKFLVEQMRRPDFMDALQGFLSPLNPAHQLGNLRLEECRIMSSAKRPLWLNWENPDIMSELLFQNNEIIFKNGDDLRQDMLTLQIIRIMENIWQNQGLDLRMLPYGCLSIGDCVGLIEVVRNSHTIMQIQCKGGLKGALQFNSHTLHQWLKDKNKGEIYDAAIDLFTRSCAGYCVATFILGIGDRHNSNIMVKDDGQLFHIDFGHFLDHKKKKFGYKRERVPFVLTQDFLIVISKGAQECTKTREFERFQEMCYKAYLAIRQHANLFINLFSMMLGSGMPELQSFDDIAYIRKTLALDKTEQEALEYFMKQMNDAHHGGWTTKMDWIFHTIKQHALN
# Assay: NVS_ENZ_hPI3Ka: NovaScreen (NVS) Enzymatic Assay for human Phosphoinositide 3-kinase alpha (PI3Ka) (AID 2283196)
# Summary of the method: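 Chemicals were first screened at 25 uM in duplicate, then hits were run as concentration series up to 50 uM. Enzyme activity was measured by fluorescence after mobility-shift separation, with loss of signal relative to DMSO taken as activity.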
row,Compound,outcome
1,COc1ccc(OC(F)(F)F)cc1CN[C@H]1CCCN[C@H]1c1ccccc1,inactive
2,O=C1c2c(O)cccc2Cc2cccc(O)c21,inactive
3,CN(C)C(=O)NC1(c2ccccc2)CCN(CC[C@@]2(c3ccc(F)c(F)c3)CN(C(=O)c3ccccc3)CCO2)CC1,inactive

# Molecular target: human Protein Phosphatase, Mg2+/Mn2+ Dependent 1A (PPM1A), PPM1A (gene 5494) (UniProt P35813)
# Sequence (P35813 whole entry, looked up): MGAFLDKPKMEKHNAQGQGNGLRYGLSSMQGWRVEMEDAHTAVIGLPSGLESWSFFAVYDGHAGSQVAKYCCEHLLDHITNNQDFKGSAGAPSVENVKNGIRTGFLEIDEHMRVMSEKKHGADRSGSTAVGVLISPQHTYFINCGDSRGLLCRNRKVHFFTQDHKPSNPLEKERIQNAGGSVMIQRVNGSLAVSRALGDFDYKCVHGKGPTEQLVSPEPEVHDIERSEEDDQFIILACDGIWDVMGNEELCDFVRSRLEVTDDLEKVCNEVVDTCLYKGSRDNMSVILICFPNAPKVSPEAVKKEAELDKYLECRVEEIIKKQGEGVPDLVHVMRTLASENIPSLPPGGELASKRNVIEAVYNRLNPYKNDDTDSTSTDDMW
# Assay: NVS_ENZ_hPPM1A: NovaScreen (NVS) Enzymatic Assay for human Protein Phosphatase, Mg2+/Mn2+ Dependent 1A (PPM1A) (AID 2283198)
# Summary of the method: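 Primary screen in duplicate at 25 uM, with actives then titrated to a maximum of 50 uM. Recombinant PPM1A dephosphorylation of fluorescent substrate measured at 1 h, with substrate and product separated by mobility shift; inhibition fitted against DMSO.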
row,Compound,outcome
1,CSc1ccc(Oc2ccc(S(N)(=O)=O)cc2CN(C)C)cc1C,inactive
2,CC(=O)OC1CC(C)OC(C)O1 (stereo not given),inactive
3,Cc1ccc(C(C)(C)C)c(O)c1,inactive
4,CCCCCCCCCCCCCCCCO,inactive

# Molecular target: human Protein Tyrosine Phosphatase Non-receptor Type 1 (PTPN1), PTPN1 (gene 5770) (UniProt P18031)
# Sequence (P18031 whole entry, looked up): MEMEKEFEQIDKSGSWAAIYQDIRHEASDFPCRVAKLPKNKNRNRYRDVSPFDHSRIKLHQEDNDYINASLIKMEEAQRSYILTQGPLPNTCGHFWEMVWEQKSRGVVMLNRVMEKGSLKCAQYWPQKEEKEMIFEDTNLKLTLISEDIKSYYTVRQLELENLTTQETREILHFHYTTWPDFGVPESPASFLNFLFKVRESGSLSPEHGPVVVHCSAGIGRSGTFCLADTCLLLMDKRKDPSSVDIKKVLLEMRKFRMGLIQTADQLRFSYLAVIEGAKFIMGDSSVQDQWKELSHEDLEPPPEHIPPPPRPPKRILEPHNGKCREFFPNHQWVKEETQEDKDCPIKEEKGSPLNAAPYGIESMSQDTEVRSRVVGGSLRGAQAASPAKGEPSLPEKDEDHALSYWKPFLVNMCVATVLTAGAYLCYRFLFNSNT
# Assay: NVS_ENZ_hPTPN1: NovaScreen (NVS) Enzymatic Assay for human Protein Tyrosine Phosphatase Non-receptor Type 1 (PTPN1) (AID 2283201)
# Summary of the method: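 Chemicals were first tested in duplicate at 25 uM, and those passing threshold went on to singleton concentration series topping at 50 uM. Recombinant enzyme, specific substrate, product separated by mobility shift, fluorescence read at 1.33 h; activity loss relative to DMSO.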
row,Compound,outcome
1,NCCOCCOCCN,inactive
2,O=C(NS(=O)(=O)/C=C/c1cccs1)c1ccc(F)cc1Br,inactive
3,CCCCC(CC)COP(=O)(OCC(CC)CCCC)OCC(CC)CCCC (stereo not given),inactive

# Molecular target: Tyrosine-protein phosphatase non-receptor type 11 (Homo sapiens) (UniProt Q06124)
# Sequence (Q06124 whole entry, looked up): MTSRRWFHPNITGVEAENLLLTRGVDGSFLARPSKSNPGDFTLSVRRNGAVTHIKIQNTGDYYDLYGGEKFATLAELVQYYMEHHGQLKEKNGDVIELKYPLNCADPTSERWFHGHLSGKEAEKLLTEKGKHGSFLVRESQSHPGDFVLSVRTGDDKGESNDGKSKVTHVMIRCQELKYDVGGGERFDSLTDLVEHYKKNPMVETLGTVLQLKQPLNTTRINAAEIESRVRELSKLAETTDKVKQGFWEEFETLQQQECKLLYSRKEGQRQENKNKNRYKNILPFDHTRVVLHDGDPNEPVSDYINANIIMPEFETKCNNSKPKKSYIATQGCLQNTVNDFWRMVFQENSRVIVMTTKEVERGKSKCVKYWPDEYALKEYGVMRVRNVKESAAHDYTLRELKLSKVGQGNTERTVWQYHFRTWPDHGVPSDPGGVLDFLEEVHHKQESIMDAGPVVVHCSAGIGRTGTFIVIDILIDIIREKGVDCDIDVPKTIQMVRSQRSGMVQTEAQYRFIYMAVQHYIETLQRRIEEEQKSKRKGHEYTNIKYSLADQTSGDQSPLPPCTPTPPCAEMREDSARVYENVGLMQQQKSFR
# Assay: NVS_ENZ_hPTPN11: NovaScreen (NVS) Enzymatic Assay for human Protein Tyrosine Phosphatase Non-receptor Type 11 (PTPN11) (AID 2283202)
# Summary of the method: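 Compounds first tested in duplicate at 25 uM; those reaching ~30% inhibition rerun in singleton concentration-response, top 50 uM. Phosphatase activity measured after 0.5 h by fluorescence with mobility-shift separation, relative to DMSO.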
row,Compound,outcome
1,CC(C)NCC(O)c1ccc(O)c(O)c1 (stereo not given),inactive
2,CCN(CC)CCOc1ccc(C(=C(Cl)c2ccccc2)c2ccccc2)cc1,inactive
3,CN(C)C(=O)NC1(c2ccccc2)CCN(CC[C@@]2(c3ccc(F)c(F)c3)CN(C(=O)c3ccccc3)CCO2)CC1,inactive

# Molecular target: human Protein Tyrosine Phosphatase Non-receptor Type 6 (PTPN6), PTPN6 (gene 5777) (UniProt P29350)
# Sequence (P29350 whole entry, looked up): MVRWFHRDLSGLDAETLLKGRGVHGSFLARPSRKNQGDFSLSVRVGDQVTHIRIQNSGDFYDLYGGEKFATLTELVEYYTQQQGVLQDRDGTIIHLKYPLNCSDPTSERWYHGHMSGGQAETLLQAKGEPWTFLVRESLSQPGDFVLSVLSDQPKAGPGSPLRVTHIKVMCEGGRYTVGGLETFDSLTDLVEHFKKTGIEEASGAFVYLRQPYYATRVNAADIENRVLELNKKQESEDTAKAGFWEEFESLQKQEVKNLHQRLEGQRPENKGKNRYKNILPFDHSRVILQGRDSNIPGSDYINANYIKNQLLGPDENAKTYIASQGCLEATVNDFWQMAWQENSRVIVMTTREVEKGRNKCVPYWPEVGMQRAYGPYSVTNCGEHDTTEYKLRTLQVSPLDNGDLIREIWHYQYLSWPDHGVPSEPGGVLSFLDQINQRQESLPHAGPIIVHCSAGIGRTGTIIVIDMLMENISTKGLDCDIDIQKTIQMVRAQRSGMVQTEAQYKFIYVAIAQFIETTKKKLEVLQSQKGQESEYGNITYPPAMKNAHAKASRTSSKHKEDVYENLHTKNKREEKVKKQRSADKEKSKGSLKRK
# Assay: NVS_ENZ_hPTPN6: NovaScreen (NVS) Enzymatic Assay for human Protein Tyrosine Phosphatase Non-receptor Type 6 (PTPN6) (AID 2283210)
# Method: NVS_ENZ_hPTPN6 is a biochemical, single-readout assay that uses extracted gene-proteins from SF9 in a cell-free assay. Measurements were taken 1.33 hours after chemical dosing in a 384-well plate.NVS_ENZ_hPTPN6 is one of one assay component(s) measured or calculated from the NVS_ENZ_hPTPN6 assay. It is designed to make measurements of enzyme activity, a form of enzyme reporter, as detected with fluorescence intensity signals by Fluorescence and electrophoretic mobility shift technology.Data from the assay component NVS_ENZ_hPTPN6 was analyzed into 1 assay endpoint. This assay endpoint, NVS_ENZ_hPTPN6, was analyzed in the positive analysis fitting direction relative to DMSO as the negative control and baseline of activity. Using a type of enzyme reporter, loss-of-signal activity can be used to understand changes in the enzymatic activity as they relate to the gene PTPN6. Furthermore, this assay endpoint can be referred to as a primary readout, because this assay has produced multiple assay endpoints where this one serves a enzymatic activity function. To generalize the intended target to other relatable targets, this assay endpoint is annotated to the phosphatase intended target family, where the subfamily is non-receptor tyrosine phosphatase.
# (§1) Binding assays used specific radioligands (tritiated, iodinated) with non-radioactive competitive displacement ligands in agonist or antagonist protocols (as indicated) and various reference compounds and inhibitors to titrate specific binding to receptors and transporters. Most enzyme assays (CYPs, kinases, phosphatases, proteases, HDACs) used recombinant protein and specific substrates (fluorescence mostly, some colorimetric and radioactive) and inhibitors, followed by a biochemical separation of substrate and product. All assays for the biochemical HTS were initially run in duplicate at a single concentration (10 uM for CYP450 assays and 25 uM for all others). […] Each assay was run with positive and negative controls, and concurrent controls on every plate. The follow-up (secondary) screen tested active chemical-pairs in concentration series, as well as a few additional assays not tested in the primary screen, some selected negative inactives, and several cases re-run in the concentration series for confirmatory purposes.
row,Compound,outcome
1,CC(COCC(C)OC(=O)c1ccccc1)OC(=O)c1ccccc1 (stereo not given),inactive
2,CCCCCCC(C=O)=Cc1ccccc1,inactive
3,COc1ccc(C(=O)Nc2nc3ccccc3c(NCc3ccccc3)c2C#N)cc1,inactive
4,c1ccc2occc2c1,inactive
5,CN(C)C(=O)NC1(c2ccccc2)CCN(CC[C@@]2(c3ccc(F)c(F)c3)CN(C(=O)c3ccccc3)CCO2)CC1,inactive

# Molecular target: human Rho Associated Coiled-coil Containing Protein Kinase 1 (ROCK1), ROCK1 (gene 6093) (UniProt Q13464)
# Assay: NVS_ENZ_hROCK1: NovaScreen (NVS) Enzymatic Assay for human Rho Associated Coiled-coil Containing Protein Kinase 1 (ROCK1) (AID 2283214)
# Method: NVS_ENZ_hROCK1 is a biochemical, single-readout assay that uses extracted gene-proteins in a cell-free assay. Measurements were taken 1 hour after chemical dosing in a 384-well plate.NVS_ENZ_hROCK1 is one of one assay component(s) measured or calculated from the NVS_ENZ_hROCK1 assay. It is designed to make measurements of enzyme activity, a form of enzyme reporter, as detected with fluorescence intensity signals by Fluorescence and electrophoretic mobility shift technology.Data from the assay component NVS_ENZ_hROCK1 was analyzed into 1 assay endpoint. This assay endpoint, NVS_ENZ_hROCK1, was analyzed in the positive analysis fitting direction relative to DMSO as the negative control and baseline of activity. Using a type of enzyme reporter, loss-of-signal activity can be used to understand changes in the enzymatic activity as they relate to the gene ROCK1. Furthermore, this assay endpoint can be referred to as a primary readout, because this assay has produced multiple assay endpoints where this one serves a enzymatic activity function. To generalize the intended target to other relatable targets, this assay endpoint is annotated to the kinase intended target family, where the subfamily is serine/threonine kinase.
# as §1
row,Compound,outcome
1,N[C@@H](Cc1c[nH]c2ccccc12)C(=O)O,inactive
2,CN(C)C(=O)NC1(c2ccccc2)CCN(CCC[C@]2(c3ccc(Cl)c(Cl)c3)CCCN(C(=O)c3ccccc3)C2)CC1,inactive
3,O=C(Oc1ccccc1)c1cccc(C(=O)Oc2ccccc2)c1,inactive
4,CC(C)c1cccc(C(C)C)c1,inactive
5,O=C(N[C@@H](c1ccccc1)[C@@H]1CCCCN1)c1cccc(C(F)(F)F)c1Cl,inactive
